According to PubChem BioAssay (EPA / NIEHS):
“And” between values parts separate entries of the source, which are not always exact repeats. Equal entries are not always repeated. Where a structure was tested more than once in an assay, its records may differ in their call. The source made the active and inactive calls. How the source made its calls: active means hit-call score of the fitted dose curve at least 0.9, where 1 is the maximum; inactive means score below 0.9.

Experiment: BSK_3C_uPAR: BioMAP Diversity Plus: 3C Assay for Urokinase-type plasminogen activator receptor (uPAR) Biomarker Activity (AID 2282998)
Details: BioMAP 3C HUVEC, uPAR biomarker ELISA; actives raise or lower the signal
Method: BSK_3C is a cell-based, multiplexed-readout assay that uses umbilical vein endothelium, a human vascular primary cell, with measurements taken at 24 hours after chemical dosing in a 96-well plate.BSK_3CAR is an assay component measured in the BSK_3C assay. It measures uPAR antibody related to regulation of gene expression using ELISA technology.Data from the assay component BSK_3CAR was analyzed into 1 assay endpoint. This assay endpoint, BSK_3CAR, was analyzed with bidirectional fitting relative to DMSO as the negative control and baseline of activity. Using a type of binding reporter, gain or loss-of-signal activity can be used to understand changes in the signaling as they relate to the gene PLAUR. Furthermore, this assay endpoint can be referred to as a primary readout, because this assay has produced multiple assay endpoints where this one serves a signaling function. To generalize the intended target to other relatable targets, this assay endpoint is annotated to the cytokine intended target family, where the subfamily is plasmogen activator.
The levels of cell surface (or secreted, indicated by the prefix "s") biomarker endpoints were measured by ELISA. Overt cytotoxicity to cells in confluent adherent cultures (all systems other than the BT system) was assessed by measuring total protein levels using sulforhodamine B (SRB) staining in parallel cultures at the time of biomarker measurements, indicated as SRB endpoints. For proliferation assays for adherent cell types, individual cell types are cultured at sub-confluence and relative cell numbers quantified by SRB staining at time points optimized for each system (48 h: 3C and CASM3C systems; 72 h: BT and HDF3CGF systems; 96 h: SAg system). SRB was performed by staining cells with 0.1% SRB after fixation with 10% TCA and reading wells at 560 nm.Viability and proliferation of PBMC (T cells) was quantified by Alamar Blue reduction for the SAg and BT systems. For PBMC viability (referred to as PBMC Cytotoxicity within the assay endpoint names), cells were plated (75,000/well in a 96-well plate) and then chemical samples added for 1 h before addition of activators, SEB and TSST-1 (20 ng/mL final concentration each). Cells were incubated for 90 h. Then, Alamar Blue (20 uL/well) (Invitrogen, Cat DAL1100) was added for 6 h, and the plates were read with a fluorescence microplate reader at 546/580 nm (excitation/emission). For PBMC proliferation, cells were plated and activated as above but incubated for only 16 h prior to addition of Alamar Blue. Plates were read after 6 h.

| Compound | outcome | AC50 |
| --- | --- | --- |
| N#CCCCCC#N | inactive |  |
| O=c1[nH]c(Cl)c(Cl)cc1Cl | inactive |  |
| O=C(CCl)c1ccccc1 |  | 6.89 µM (active) |
| O=S(=O)(c1ccccc1)c1ccccc1 | inactive |  |
| Oc1ccc(C2(c3ccc(O)cc3)c3ccccc3-c3ccccc32)cc1 |  | 11.5 µM (active) and 9 µM (active) |
| CCCOC(=O)c1ccccc1C(=O)OCCC | inactive |  |
| CC(C)CCCCCCCOP(=O)(Oc1ccccc1)Oc1ccccc1 |  | 12.1 µM (active) |
| O=P1(NCCCl)OCCCN1CCCl (stereo not given) | inactive |  |
| C=CC(=O)OCC(CC)CCCC (stereo not given) | inactive |  |
| O=C(O)CCCc1ccc(N(CCCl)CCCl)cc1 |  | 20 µM (active) and 16.3 µM (active) |
| C=CCN(CC=C)C(=O)C(Cl)Cl | inactive |  |
| O=C1C=CC(=O)C=C1 | inactive | 12.8 µM (active) |
| Clc1ccc(-c2ccccc2)cc1 | inactive |  |
| CCC(C)c1cc([N+](=O)[O-])cc([N+](=O)[O-])c1OC(=O)C=C(C)C (stereo not given) |  | 7.18 µM (active) |
| O=[N+]([O-])O | inactive |  |
| CC(C)(C)C(=O)CCl | inactive |  |
| CCCCCCCCCCCC#N |  | 37.8 µM (active) |
| O=c1c2ccccc2c(=O)c2c1cc(Cl)c1[nH]c3c([nH]c12)c(Cl)cc1c(=O)c2ccccc2c(=O)c13 | inactive |  |
| Nc1ccc(-c2ccc(N)c(N)c2)cc1N | inactive |  |

| Compound | outcome | AC50 |
| --- | --- | --- |
| CC(C)COP(=O)(OCC(C)C)OCC(C)C | inactive |  |
| CC1(C)[C@H](C(=O)O[C@H](C#N)c2cccc(Oc3ccccc3)c2)[C@@H]1C=C(Br)Br | inactive | 0.0401 µM (active) |
| c1ccc(Nc2ccc3ccccc3c2)cc1 |  | 20 µM (active) |
| COC(C)(C)CCC[C@H](C)C/C=C/C(C)=C/C(=O)OC(C)C |  | 33.5 µM (active) |
| CC(C)(C)C(O)C(Oc1ccc(-c2ccccc2)cc1)n1cncn1 (stereo not given) |  | 32.2 µM (active) |
| CCCC[N+](CCCC)(CCCC)CCCC | inactive |  |
| O=[N+]([O-])c1ccc(Cl)cc1 | inactive |  |
| Oc1cc(Cl)ccc1Cl | inactive |  |
| COCC(=O)N(c1c(C)cccc1C)N1CCOC1=O | inactive |  |
| CC(=O)/C=C/c1ccccc1 | inactive |  |
| CC(C)(c1cc(Cl)c(O)c(Cl)c1)c1cc(Cl)c(O)c(Cl)c1 |  | 9.36 µM (active) |
| [Cd+2].[Cl-].[Cl-] | inactive |  |
| COc1ccc(CO)cc1 | inactive |  |
| Cc1ccc(OP(=O)(Oc2ccc(C)cc2)Oc2ccc(C)cc2)cc1 (tested in a mixture with another compound) | inactive |  |
| O=[N+]([O-])C=Cc1ccccc1 |  | 5.53 µM (active) |
| CC(C)CCCCCCCOC(=O)c1ccccc1C(=O)OCCCCCCCC(C)C | inactive |  |
| CNC(=O)Oc1cc(C)c(SC)c(C)c1 | inactive |  |
| CCc1cc(C)cc(CC)c1-c1c(OC(=O)C(C)(C)C)n2n(c1=O)CCOCC2 |  | 4 µM (active) |
| O=C1C(Cl)=C(Cl)C(=O)C(Cl)=C1Cl |  | 9.52 µM (active) |
